According to PubChem BioAssay AID463173 (ICCB-Longwood Screening Facility, Harvard Medical School, 2010):
Hit rate of the full screen: of about 52,000 compounds, about 4,300 (8.3%) were called active. Many of the other results were omitted from the sample, so actives are more common in it than they were. Unmarked numbers belong to inactive results. Rule as the data show it: active = survival mostly below about 52% (no sharp cut-off); inactive = mostly above about 56%.

system: DeltatarO mutant; experiment: growth inhibition of S. aureus wild type versus tarO mutant, primary screen, teichoic acid synthesis inhibitors, RN4220, OD600 (AID 463173); conditions: OD600, 18 h, hits give low values, screened at 18.75 µg/mL (by protocol)

Compound	survival
COc1cc(Cl)c(C)cc1NC(=O)c1cn(CC(C)C)c(=O)c2cc(OC)c(OC)cc12	42% (active)
Clc1cccc(-n2ncc3c(NCCC4=CCCCC4)ncnc32)c1	37% (active)
CC(=O)Nc1nonc1-c1nnc(SCc2ccc(C)cc2)n1C	48%
COc1ccc(OC)c(NC(=O)C2CCN(S(=O)(=O)c3ccc4c(c3)CC(C)N4C(C)=O)CC2)c1 (stereo unspecified)	75%
Cc1cccc(N2CCN(C(=O)c3cnn(-c4cccc(Cl)c4C)c3C3CCNCC3)CC2)c1C	80%
COc1ccc(N2C(=O)CC(N3CCCCC3C)C2=O)cc1 (stereo unspecified)	106%
COc1ccc(-n2nc3ccc(NC(=O)c4cccc(OCCC(C)C)c4)cc3n2)cc1	121%
Cc1cccc(C)c1Nc1c(-c2ccccc2Cl)nc2cnccn12	97%
CN1C(=O)Cc2cc(S(=O)(=O)CCC(=O)Nc3ccccc3)ccc21	83%
CC(=O)c1ccc(S(=O)(=O)N2CCn3cccc3C2c2ccccc2F)cc1 (stereo unspecified)	82%
CCN(CC)CCCNC(=O)Cc1ccc(NC(=O)N2CCCCc3ccccc32)cc1	79%
COc1cc(C(=O)Nc2cc(C)ccc2OCc2cc(=O)n3cc(C)sc3n2)cc(OC)c1OC	89%
Cc1cccc(NC(=O)c2c(NC(=O)c3ccccc3)sc3c2CCC3)c1	72%
CCOC(=O)Cn1nnc(-c2ccccc2)n1	95%
CCCCC(=O)N(c1ccc2oc(C)c(C(C)=O)c2c1)S(=O)(=O)c1ccc(F)cc1C	62%
CCc1ccc(-c2nc(CS(=O)CC(=O)NCCc3ccc(C)cc3)c(C)o2)cc1 (stereo unspecified)	89%
N#Cc1c(-n2ncnc2-c2ccccc2Cl)sc2c1CCCCC2	26% (active)
CC(=O)N1c2ccccc2N(C)C(=O)C1(C)C	88%
COc1ccc(-n2c(=O)c3ccccc3n(CC(=O)NCCc3ccccc3)c2=O)c(OC)c1	74%
CCC(=O)n1nc(-c2ccccc2)nc1N	104%
Cc1ccccc1NC(=O)c1ccc2nc(Cc3ccccc3)oc2c1	102%
Cc1ccccc1S(=O)Cc1ccc(C(=O)N2CCN(c3cccc(C)c3C)CC2)o1 (stereo unspecified)	61%
Cc1nnc(NCc2ccccc2)c2c1nnn2Cc1ccccc1Cl	92%
CCCCn1c(NCc2ccc(OC)cc2O)nc2ccccc21	66%

Compound	survival
CC(C)CCNC(=O)c1ccc(Cn2c(SCC(N)=O)nc3ccccc3c2=O)cc1	46% (active)
O=C(NCCCN1CCN(c2ccccc2F)CC1)c1nnc(Cc2ccc(Cl)cc2Cl)o1	80%
Cc1ccc2nc(-c3ccc(Cl)c(NC(=O)COc4cccc(C)c4C)c3)oc2c1	48% (active)
O=C(Nc1nnc(S(=O)(=O)N2CCCCCC2)s1)c1ccccc1F	47% (active)
CC(C)(C)c1ccccc1NC(=O)CSc1nc(-c2cccs2)cc(C(F)(F)F)n1	23% (active)
CC(=O)Nc1ccc(NC(=O)CN(C)S(=O)(=O)c2ccc3c(c2)CCCC(=O)N3)cc1	84%
COc1ccc(OC)c(NC(=O)c2c(C)oc3ncnc(N4CCOCC4)c23)c1	134%
Nc1cccc(C(=O)NC23CC4CC(CC(C4)C2)C3)c1	95%
CCC(C(=O)Nc1ccccc1)n1nc(-c2cc(C)ccc2C)ccc1=O (stereo unspecified)	37% (active)
CCC1CCCCN1CCCNC(=O)c1[nH]c2ccccc2c1Sc1ccc(Cl)cc1 (stereo unspecified)	-1% (active)
CCn1c(SCCOc2ccccc2F)nc2ccccc21	0% (active)
Cc1ccc(NC(=O)NCCOCCn2c(=O)oc3ccccc32)cc1C	86%
CCOc1ccccc1CNC(=O)Cn1nc(C)c2nn(-c3ccc(Cl)cc3)c(C)c2c1=O	101%
O=c1c2sccc2n(Cc2cc(=O)n3ccccc3n2)c(=O)n1-c1cc(F)ccc1F	69%
Cc1cc(Nc2cccc(Cl)c2)nc2ccc(NC(=O)Cc3cccc(C(F)(F)F)c3)cc12	64%
Cc1ccc(C)c(Cn2c(=O)n(-c3ccc(Cl)cc3)c(=O)c3c(C)c(C)sc32)c1	76%
Cc1ccc(-c2nc(S(=O)(=O)c3ccccc3)c(N3CCN(c4ccccc4)CC3)o2)cc1	102%
CCN(C(=O)CCS(=O)(=O)c1ccc2c(c1)CCN2C(C)=O)c1cccc(C(F)(F)F)c1	101%
Cc1cccc(-n2c(-c3ccco3)nc3c(cnn3-c3ccc(F)cc3)c2=O)c1	81%
CCn1c(=O)cc(OCC(=O)Nc2ccc(C)c(F)c2)c2ccccc21	60%
CCCCOc1cccc(C(=O)N(Cc2ccc(N(C)C)cc2)C2CCS(=O)(=O)C2)c1 (stereo unspecified)	56%
Cc1ccccc1CNC(=O)c1nn(-c2ccccc2F)nc1CO	85%
Cc1cc(C(=O)Nc2cccc(C)c2C)c2c(C)nn(-c3cccc(F)c3)c2n1	94%
COc1cc(Cl)c(NS(=O)(=O)c2ccc3[nH]c(=O)ccc3c2)c(OC)c1	102%

Compound	survival
O=C(NCCc1ccccc1)c1ccc2c(c1)N(Cc1ccc(Cl)cc1)C(=O)c1ccccc1S2(=O)=O	89%
Cc1cc(F)ccc1NC1(c2ccccc2)C(=O)c2ccccc2C1=O	79%
COc1ccccc1C(=O)Nc1nc(-c2ccc(Br)cc2)ns1	86%
O=c1oc2ccc3ccccc3c2cc1-c1nnc(Nc2cccc(C(F)(F)F)c2)s1	81%
CCN(CC)c1ccc(NC(=O)c2cc(CN3CCCC3)on2)c(C)c1	102%
CCn1c(N2CCN(C(=O)Nc3ccc(Cl)c(C(F)(F)F)c3)CC2)nc2ccccc21	0% (active)
O=C1CCSc2ccc(S(=O)(=O)Nc3ccc(Cl)c(C(F)(F)F)c3)cc2N1	72%
Cc1nc(SCC(=O)Nc2nsc(-c3ccc(C(C)(C)C)cc3)n2)c2c3c(sc2n1)CCCC3	78%
COc1ccc(NC(=O)c2sc3nc(C)c(C(=O)Nc4ccc(C)cc4C)c(-c4sccc4C)c3c2N)cc1	91%
COc1ccccc1CNC(=O)CCNS(=O)(=O)c1cccc2nsnc12	64%
O=C1CN(C(=O)c2ccccc2)C(c2ccc(F)cc2)c2cc(Br)ccc2N1 (stereo unspecified)	60%
COC(=O)c1c(NC(=O)C(C)Oc2ccc(Cl)cc2Cl)sc2c1CCCC2 (stereo unspecified)	46%
COc1ccc(NC(=O)COc2ccc(-c3nn(C)c(=O)c4ccccc34)cc2)cc1	75%
COc1ccccc1/C=C(\C#N)C(=O)NCC1CCCO1 (stereo unspecified)	129%
Cc1ccc(-n2nc3c(=O)n(C(C)C(=O)NCc4ccco4)nc(C)c3c2C)cc1 (stereo unspecified)	47% (active)
Cc1cc(C)cc(OCC(=O)Nc2cccc(-c3nc4ccccc4[nH]3)c2)c1	31% (active)
COc1ccc(N(Cc2cccs2)C(=O)COc2cccc(Cl)c2)cc1	42% (active)
Cc1cc(NC(=O)CCNS(=O)(=O)c2ccc3c(c2)CCCC(=O)N3)ccc1Br	76%
COC(=O)c1ccccc1NC(=O)c1nc(S(=O)(=O)Cc2ccccc2F)ncc1Cl	110%
COc1cc(Nc2nc3ccccc3c3nnc(C)n23)cc(OC)c1	37% (active)
CN(C)CCN(Cc1ccccc1)S(=O)(=O)c1ccc2[nH]c(=O)ccc2c1	95%
CSc1ccc(NC(=O)C2CCN(c3ncccn3)CC2)cc1	110%
CCC1CN(C(=O)N2CCC(C(=O)NCc3ccco3)CC2)c2ccccc2O1 (stereo unspecified)	66%
Cc1ccc2nc(-c3cc(NC(=O)/C=C/c4ccccc4)ccc3Cl)oc2c1	68%

Compound	survival
CCOC(=O)c1cnc2c(Cl)c(Cl)ccc2c1NCCN1CCOCC1	42% (active)
O=C1CS(=O)(=O)C2(C(=O)N(Cc3ccc(F)cc3)c3ccccc32)N1c1cccc(C(F)(F)F)c1 (stereo unspecified)	124%
CC1CCN(S(=O)(=O)c2ccc3c(c2)CCN3C(=O)Nc2ccccc2Br)CC1	76%
Cc1ccc(NC(=O)c2c3c(nc4ccccc24)C(=O)N(C2CCCCC2)C3)cc1F	102%
Cc1ccc(OC(=O)c2cc(-c3ccc(Cl)cc3)on2)c(C)c1	92%
CCc1cnc2c(c1SCC(=O)NCc1ccc(F)cc1)c(=O)n(C)c(=O)n2C	119%
Cc1cc(C)c(NS(=O)(=O)c2ccc3c(c2)NC(=O)CCS3)c(C)c1	76%
COc1ccc(N2CCN(C(=O)c3ccc4c(c3)N(Cc3cccc(Cl)c3)C(=O)c3ccccc3S4(=O)=O)CC2)cc1	83%
CCOc1ccc(NC(=O)CN2C(=O)COc3ccc(S(=O)(=O)NC4CCCC4)cc32)cc1	73%
O=C(CCS(=O)(=O)c1cc(Br)cc2c1N(C(=O)C1CC1)CC2)N1CCN(c2ccccc2)CC1	91%
Cc1nn(C(=O)c2ccc(Cl)cc2)c(C)c1S(=O)(=O)N1CCOCC1	91%
Cc1ccc(C(=O)N2c3nc(-c4ccco4)nn3C3(CCCCC3)[C@@H]3CCCC[C@@H]32)cc1	59% (active)
Cc1ccccc1NC(=O)CSc1nnc(-c2cccs2)o1	71%
COc1ccc(OC)c(NC(=O)C(C)n2nc(C)c3c(C)n(-c4ccccc4)nc3c2=O)c1 (stereo unspecified)	93%
Cc1ccc(C)c(-n2nnc(C(=O)Nc3ccc(Br)cc3)c2C)c1	18% (active)
Cc1cc(C)c(NS(=O)(=O)c2ccc(-c3cnc(C4CC4)o3)cc2)c(C)c1	99%
COc1ccc(Cn2c(C(=O)O)c(CNCc3cccc(OC)c3)c3ccc(C)cc32)cc1	74%
CC(C)COc1ccc(C(=O)Nc2onc3c2CCCC3)cc1	103%
O=C(CCn1cnc2ccccc2c1=O)NCc1ccccc1	109%
O=C(O)c1ccccc1C(=O)N1CCC(C(=O)c2ccccc2)CC1	104%
CCOC(=O)c1cc(-c2ccccc2)n(CCC(=O)Nc2cc(C)cc(C)c2)c1C	99%
Cc1cc(C)c2c(CC(=O)N(Cc3ccc(N(C)C)cc3)Cc3ccco3)coc2c1	42% (active)
COc1ccc(CNC(=O)c2cccn2-c2nnc(N3CCCC3)s2)c(OC)c1	91%
Cc1ccc(NC(=O)CN2C(=O)CCc3cc(S(=O)(=O)N4CCOCC4)ccc32)cc1F	47% (active)
